# Data published in PubChem BioAssay.
# Activity calls are given as the source filed them.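 The calls were made as follows, unless noted: active = inhibition at or above 50% relative to wild type and mutant plate controls; inactive = inhibition below 50%.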
# Columns and labels:
# [1] = inhibitors of TNFa-induced NFkB p65 translocation, primary screen, imaging, HUVEC, MLSMR starter and 10KST1 sets (AID 438;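 active = inhibition above 20% together with a positive visual image hit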;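 also: compound added about 3h40 before a 20 min TNFalpha stimulation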;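 as to inhibition: signal is the nuclear over cytoplasmic p65 intensity ratio per well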); details: HUVEC TNFa-induced p65 nuclear translocation; cell count: measured here: nuclei count (cytotoxicity indicator), at 2.08 µM; inhibition: at 2 µM, stronger effect = higher value, 0% TNFa-plus-vehicle, 100% no-TNFa wells
# [2] = inhibitors of mutant huntingtin aggregation, primary screen, imaging, exon1htt(103Q)mCFP cells, high-content imaging (AID 483;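 active = visual image review flags a hit and inhibition of aggregation exceeds 20%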;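 also: compound exposure lasted 3 days before fixation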;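 as to nuclei count: percent of the per-plate median nuclei count of sample wells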); details: exon1htt(103Q)mCFP cell line, aggregate imaging, at 2 µM; inhibition of aggregation: stronger effect = higher value; nuclei count: measured here: cell count, toxicity
# [3] = inhibitors of E-selectin induction by TNFa, primary screen, imaging, HUVEC, immunofluorescence, MLSMR starter and 10KST1 sets (AID 487;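 active = visually confirmed hit in the image check and inhibition above 20%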;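 as to inhibition: signal is fraction of cell area covered by stained E-selectin grains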;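 as to nuclei count: 100% = median nuclei count of all wells on the same plate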); details: HUVEC TNFalpha-induced E-selectin immunofluorescence imaging, at 2 µM; inhibition: stronger effect = higher value; nuclei count: measured here: cell number, toxicity
# [4] = DUSP6 inhibitors restoring Erk phosphorylation by chemical complementation, primary imaging in DUSP6-transfected HeLa (AID 609;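 active = compounds giving at least 50% inhibition in the cell-based MKP-3 phosphatase rescue imaging test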;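 as to inhibition: phospho-Erk level distribution per well compared with pooled transfected vehicle control wells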); details: HeLa MKP-3 transfected, phospho-Erk imaging KS statistic, at 10 µM, cells stimulated with TPA for 15 min
# [5] = molecular target: Dual specificity protein phosphatase 6 (Homo sapiens) (UniProt Q16828); test: as above; details: HeLa MKP-3 transfected, phospho-Erk imaging KS statistic; at 10 µM; stronger effect = higher value; cells stimulated with TPA for 15 min
# Chain of Dual specificity protein phosphatase 6 (Homo sapiens) (Q16828 whole entry, looked up): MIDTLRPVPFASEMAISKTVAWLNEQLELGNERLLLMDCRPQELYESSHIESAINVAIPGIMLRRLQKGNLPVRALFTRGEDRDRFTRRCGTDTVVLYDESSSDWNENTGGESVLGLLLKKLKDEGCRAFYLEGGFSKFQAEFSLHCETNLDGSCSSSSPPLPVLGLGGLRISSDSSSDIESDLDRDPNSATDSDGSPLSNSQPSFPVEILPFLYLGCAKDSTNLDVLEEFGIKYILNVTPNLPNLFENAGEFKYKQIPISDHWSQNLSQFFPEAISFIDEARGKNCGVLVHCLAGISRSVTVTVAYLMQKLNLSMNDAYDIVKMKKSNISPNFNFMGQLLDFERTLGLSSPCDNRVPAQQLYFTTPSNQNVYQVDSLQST
# [6] = molecular target: Voltage-gated potassium channel subunit beta-2 (Rattus norvegicus) (UniProt P62483); test: KvBeta enzyme negative modulators, primary screen, biochemical, NADPH fluorescence (AID 622;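 active = fluorescence slope higher than the sample average by over 3 SD, cut at about -0.22 in these data, passing the limit was not always enough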;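 also: slope of raw intensity against log time taken from 70 to 1610 s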); details: recombinant KvBeta, 4-cyanobenzaldehyde reduction, at 10 µM, stronger effect = higher value
# Chain of Voltage-gated potassium channel subunit beta-2 (Rattus norvegicus) (P62483 whole entry, looked up): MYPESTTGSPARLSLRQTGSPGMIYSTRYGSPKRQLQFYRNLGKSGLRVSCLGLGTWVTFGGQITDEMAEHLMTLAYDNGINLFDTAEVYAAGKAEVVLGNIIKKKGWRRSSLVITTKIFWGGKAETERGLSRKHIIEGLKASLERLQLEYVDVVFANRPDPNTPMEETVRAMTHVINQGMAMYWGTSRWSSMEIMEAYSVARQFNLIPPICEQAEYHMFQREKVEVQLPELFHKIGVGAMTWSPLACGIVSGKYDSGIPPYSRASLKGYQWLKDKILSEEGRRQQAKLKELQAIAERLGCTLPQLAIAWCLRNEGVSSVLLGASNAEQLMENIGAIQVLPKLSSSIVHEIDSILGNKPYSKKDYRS
# [7] = molecular target: Voltage-gated potassium channel subunit beta-2 (Rattus norvegicus) (UniProt P62483); test: KvBeta positive modulators, primary screen, biochemical, NADPH fluorescence (AID 623;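 active = NADPH fluorescence slope more negative than the mean of all samples by about 3 SD, 99.7% confidence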;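 also: fluorescence intensity change per second fitted from 20 to 320 s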); details: Recombinant KvBeta, NADPH fluorescence decrease slope, 10 min; at 10 µM; stronger effect = lower value
# [8] = molecular target: Alpha-2C adrenergic receptor (Homo sapiens) (UniProt P18825); test: modulators of alpha2C/GIRK thallium flux, primary screen, cell-based, HEK293 alpha2C/GIRK1/2 (AID 624;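 active = fluorescence slope after compound addition differing from the mean of all screened samples at 99.7% confidence, in either direction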;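 also: slope of fluorescence ratio to pre-addition baseline per second over 15 to 24 s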); details: thallium flux BTC fluorescence, at 10 µM, actives lie on both sides
# Chain of Alpha-2C adrenergic receptor (Homo sapiens) (P18825 whole entry, looked up): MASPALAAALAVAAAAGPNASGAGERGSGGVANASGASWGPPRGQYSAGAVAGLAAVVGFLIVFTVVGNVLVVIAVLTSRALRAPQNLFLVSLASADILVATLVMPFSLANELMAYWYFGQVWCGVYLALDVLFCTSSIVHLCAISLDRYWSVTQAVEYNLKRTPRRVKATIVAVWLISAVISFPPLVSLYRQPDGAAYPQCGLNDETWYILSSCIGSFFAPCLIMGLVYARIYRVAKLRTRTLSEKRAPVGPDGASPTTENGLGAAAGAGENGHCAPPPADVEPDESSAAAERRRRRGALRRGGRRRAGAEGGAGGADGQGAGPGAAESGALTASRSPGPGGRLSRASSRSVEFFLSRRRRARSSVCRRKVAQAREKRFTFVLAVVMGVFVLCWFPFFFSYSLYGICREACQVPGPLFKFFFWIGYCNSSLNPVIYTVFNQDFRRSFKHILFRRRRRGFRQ
# [9] = molecular target: Muscarinic acetylcholine receptor M4 (Homo sapiens) (UniProt P08173); test: compounds altering M4/GIRK thallium flux, either direction, primary screen, M4 allosteric agonist project, cell-based, HEK293 M4/GIRK, BTC-AM (AID 625;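 active = fluorescence slope after compound addition differing from the mean of all tested samples at 99.7% confidence, mostly higher but some lower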;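 also: thallium influx through GIRK channels coupled to M4 in HEK293 cells with BTC-AM dye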); details: at 10 µM, actives lie on both sides
# Chain of Muscarinic acetylcholine receptor M4 (Homo sapiens) (P08173 whole entry, looked up): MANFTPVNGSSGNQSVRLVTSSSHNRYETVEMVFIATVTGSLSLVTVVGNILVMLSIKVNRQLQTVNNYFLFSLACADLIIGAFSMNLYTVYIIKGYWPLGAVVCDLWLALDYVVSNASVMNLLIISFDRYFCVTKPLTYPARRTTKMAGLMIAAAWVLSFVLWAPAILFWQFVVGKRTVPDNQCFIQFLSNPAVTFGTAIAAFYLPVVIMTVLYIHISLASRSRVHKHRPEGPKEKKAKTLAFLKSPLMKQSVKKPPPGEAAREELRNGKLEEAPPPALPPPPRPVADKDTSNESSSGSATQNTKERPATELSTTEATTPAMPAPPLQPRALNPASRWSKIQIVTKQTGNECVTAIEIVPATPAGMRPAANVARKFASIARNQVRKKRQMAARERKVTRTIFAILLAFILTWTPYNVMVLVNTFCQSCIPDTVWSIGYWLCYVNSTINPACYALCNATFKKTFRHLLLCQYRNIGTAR
# [10] = inhibitors of larval lipid processing in zebrafish, primary screen, whole organism, PED6 fluorescence, gall bladder and intestine (AID 686;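 active = a full or partial loss of lipid-probe fluorescence in the fish gall bladder, intestine or both, judged by eye; inactive = no fluorescence loss, or compound toxic to the fish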;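 also: larvae 5 to 7 days old with five fish per well; signal comes from phospholipase A2 cleavage of quenched PED6 carried via bile; overnight exposure to compound and PED6 before scoring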); details: Zebrafish larvae PED6 lipid processing, fluorescence scoring; screened at 20 µM (by protocol)
# [11] = inhibitors of Chlamydomonas gravitaxis, primary screen, whole organism, Chlamydomonas reinhardtii, WT vs cilia-less mutant, absorbance, 96-well (AID 463189); details: OD600 absorbance, 2 days, at 10 µM, stronger effect = higher value;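 also: 0% = wild type cc124 cells in DMSO and 100% = ciliumless bld1 mutant cells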
# [12] = inhibitors of Sendai virus-induced IRF3 signaling, primary screen, TLR/RLR signaling modifier project, cell-based, Sendai virus stimulus, luciferase, 10K MLSCN set (AID 602276;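 active = inhibition at or above 50% at 10 µM; inactive = inhibition below 50%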;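 also: firefly luciferase from ISG56 promoter only with Renilla not read in this screen; 0% = Sendai virus plus DMSO and 100% = medium plus DMSO without virus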); details: HEK293 RL24 IRF3 luciferase reporter, at 10 µM, stronger effect = higher value
# [13] = inhibitors of poly I:C-induced TLR3 signaling, primary screen, cell-based, poly I:C stimulus, luciferase, 10K MLSCN set (AID 602277;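 active = inhibition of the reporter signal at or above 50%; inactive = inhibition below 50%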); details: HEK293-TLR3 RL24 IRF3 luciferase reporter, at 10 µM, stronger effect = higher value
# [14] = measured here: cell density z-score
# [15] = measured here: nuclear c-Myc green intensity z-score
# [16] = measured here: nuclear pErk red intensity z-score, stronger effect = higher value
SMILES,cell count [1],inhibition [1],inhibition of aggregation [2],nuclei count [2] [%],inhibition [3],nuclei count [3] [%],"z-score [4, 14]","z-score [4, 15]","z-score [4, 16]",inhibition [5],fluorescence slope [6],NADPH fluorescence slope [7],slope [8],fluorescence slope [9],outcome [10],inhibition [11],inhibition [12],inhibition [13]
Cc1nnc(NCc2n[nH]c(=O)c3ccccc23)c2ccccc12,459,-4.7% (inactive),-19.6% (inactive),51.5,-23.8% (inactive),118,-2.3,1.26,1.58,7.21% (inactive),-0.502 (inactive),-0.000115 (inactive),0.00499 (inactive),0.0052 (inactive),inactive,-15.8% (inactive),4.22% (inactive),-7.48% (inactive)
CCOc1ccc2nc(SCC(=O)Nc3ncccn3)[nH]c2c1,478,-3.6% (inactive),-10.2% (inactive),111,-10.6% (inactive),138,-1.13,-0.409,1.4,1.98% (inactive),-0.358 (inactive),-4.6e-05 (inactive),0.00651 (inactive),0.00652 (inactive),inactive,10.6% (inactive),-10.6% (inactive),99.1% (active)
CC1(C2(O)CC(c3ccccc3)ON2)CCCCC1 (configuration not stated),623,1.7% (inactive),41.9% (inactive),65.3,-10.4% (inactive),105,-1.89,-1.27,0.343,-6.06% (inactive),-0.516 (inactive),-7.6e-05 (inactive),0.0054 (inactive),0.00556 (inactive),inactive,9.38% (inactive),2.61% (inactive),4.59% (inactive)
CCOc1ccc(S(=O)(=O)N(C)C)cc1-c1nc2c(C(C)(C)C)nn(C)c2c(=O)[nH]1,411,20.9% (active),-22.3% (inactive),107,27.5% (inactive),115,1.1,0.134,-1.43,17.3% (inactive),-0.477 (inactive),-0.000115 (inactive),0.00418 (inactive),0.00621 (inactive),inactive,19.7% (inactive),-1.7% (inactive),-7.19% (inactive)
COc1ccc(/C(O)=C2/C(=O)C(=O)N(CCN(C)C)C2c2ccccn2)cc1OC (configuration not stated),485,-2% (inactive),-10.2% (inactive),100,-108% (inactive),103,-0.696,-0.268,-0.24,2.71% (inactive),-0.47 (inactive),-8.1e-05 (inactive),0.00777 (inactive),0.00535 (inactive),inactive,-0.28% (inactive),-0.634% (inactive),5.99% (inactive)
CCc1cc2c(=O)c(-c3nc4ccccc4[nH]3)coc2cc1OC(=O)N1CCOCC1,666,-4.8% (inactive),-15.2% (inactive),126,-44.8% (inactive),149,0.051,0.477,-0.475,-9.53% (inactive),-0.483 (inactive),-3e-05 (inactive),0.00512 (inactive),0.00565 (inactive),inactive,-11.5% (inactive),-4.36% (inactive),-9.08% (inactive)
CCCC1Cc2c(sc3ncnc(N)c23)CO1 (configuration not stated),492,-5.3% (inactive),-8% (inactive),80.5,-49.3% (inactive),139,-0.574,-0.569,0.241,-1.98% (inactive),-0.411 (inactive),-4.2e-05 (inactive),0.00633 (inactive),0.00429 (inactive),inactive,1.24% (inactive),-2.55% (inactive),5.36% (inactive)
CC(=O)Nc1ccc(Oc2ccc3nc(C)[nH]c3c2)cc1,566,-6.8% (inactive),13% (inactive),95.6,-129% (inactive),133,-0.271,-0.885,-1.67,13.7% (inactive),-0.504 (inactive),-3.4e-05 (inactive),0.00532 (inactive),0.00521 (inactive),inactive,5.53% (inactive),-8.22% (inactive),-0.929% (inactive)
Cn1c(=O)c2c(nc(Oc3ccc4c(c3)OCO4)n2Cc2ccc(F)cc2)n(C)c1=O,691,-7.2% (inactive),4.8% (inactive),108,-27.6% (inactive),90.8,-1.8,-0.122,-1.44,1.9e-07% (inactive),-0.503 (inactive),-2e-05 (inactive),0.00727 (inactive),0.00586 (inactive),inactive,-14.6% (inactive),20.6% (inactive),26.7% (inactive)
CN(C)C(CN1C(=O)C2CC=CCC2C1=O)c1cn(C)c2ccccc12 (configuration not stated),665,2.5% (inactive),12.2% (inactive),99.9,-48.8% (inactive),124,-1.61,2.35,0.886,-3.95% (inactive),-0.474 (inactive),-2.6e-05 (inactive),0.00544 (inactive),0.00462 (inactive),inactive,-7.45% (inactive),24.3% (inactive),46.8% (inactive)
CCN(CC)CCCN1C(=O)C(=O)/C(=C(/O)c2ccccc2)C1c1ccccn1 (configuration not stated),528,-5.4% (inactive),5.1% (inactive),104,-45% (inactive),121,0.55,-1.39,-0.0355,7.7% (inactive),-0.473 (inactive),-3.7e-05 (inactive),0.00741 (inactive),0.00518 (inactive),inactive,8.25% (inactive),2.69% (inactive),1.93% (inactive)
Cc1ccc(S(=O)(=O)N2CCN(c3nc(C(C)C)c4c(c3C#N)CC(C)(C)OC4)CC2)cc1,604,-7.5% (inactive),-19.5% (inactive),102,-19.5% (inactive),120,0.934,0.596,-1.08,5.35% (inactive),-0.441 (inactive),-8.5e-05 (inactive),0.00654 (inactive),0.00645 (inactive),inactive; toxic,-7.57% (inactive),-1.31% (inactive),44.4% (inactive)
COc1cc2[nH]c3c(=O)n(CCN(C(C)C)C(C)C)cnc3c2cc1OC,531,-5.6% (inactive),-4% (inactive),102,-26.1% (inactive),150,0.411,-1.49,0.261,3.97% (inactive),-0.317 (inactive),-1.9e-05 (inactive),0.00406 (inactive),0.00609 (inactive),inactive,5.81% (inactive),10.1% (inactive),33.2% (inactive)
Cc1nc(Sc2cccn2C)c(C(F)(F)F)c(=O)[nH]1,556,-4.5% (inactive),4.3% (inactive),96.7,-64.1% (inactive),108,-1.97,0.557,2.32,1.9e-07% (inactive),-0.447 (inactive),-2.3e-05 (inactive),0.00534 (inactive),0.00695 (inactive),inactive,12.2% (inactive),13.1% (inactive),3.1% (inactive)
Cc1cn2c(-c3ccncc3)nnc2s1,443,-7.7% (inactive),5.7% (inactive),88.7,-73.4% (inactive),142,1.88,0.607,-1.91,22.3% (inactive),-0.491 (inactive),-0.000121 (inactive),0.0059 (inactive),0.00508 (inactive),inactive,-0.946% (inactive),4.57% (inactive),19.6% (inactive)
CCCc1nc(N2CCOCC2)c(C#N)c2c1CCCC2,496,-5.5% (inactive),-8.4% (inactive),89.6,-58.9% (inactive),128,-0.193,0.212,-0.0343,5.35% (inactive),-0.436 (inactive),-0.000102 (inactive),0.00439 (inactive),0.00443 (inactive),inactive,-4.21% (inactive),19.9% (inactive),22.6% (inactive)
CCOC(=O)C1/C(=N\O)CC(C)(O)C(C(=O)OCC)C1c1ccc(N(C)C)cc1 (configuration not stated),497,-1.5% (inactive),-7.6% (inactive),106,-131% (inactive),152,-0.215,1.47,0.208,1.9e-07% (inactive),-0.427 (inactive),-4.6e-05 (inactive),0.00546 (inactive),0.00445 (inactive),inactive,0.652% (inactive),10.4% (inactive),16% (inactive)
O=C(NCc1cccnc1)/C(=N\O)c1ccccc1,415,-4.8% (inactive),-9.8% (inactive),100,-66.8% (inactive),97.2,0.444,0.0712,-0.943,5.95% (inactive),-0.424 (inactive),1.4e-05 (inactive),0.00513 (inactive),0.00494 (inactive),inactive,-9.8% (inactive),6.94% (inactive),4.43% (inactive)
CCCCc1nc(NCCN2CCOCC2)c(C#N)c2c1COC(C)(C)C2,472,-7.6% (inactive),-37.3% (inactive),122,-75.1% (inactive),116,-1.08,2.36,-1.06,3.42% (inactive),-0.542 (inactive),8.4e-06 (inactive),0.00518 (inactive),0.00481 (inactive),inactive,98.1% (active),15.9% (inactive),10.1% (inactive)
